# Screening data from PubChem.
# A selection: hits, their analogues and other compounds. The true share with any hit is near 19%.
# S-ASM inh – blocks human secretory acid sphingomyelinase. placental ASM, HMU-PC fluorogenic substrate, 60 min. AID 504937. Potency, µM (doses to about 57.5 µM), without a hit: at the highest dose activity change, negative = inhibition, most hits filed as inhibitors. 340,000 tested, 0.006% active; further: potency means the concentration at half of the fitted maximal effect
# Target sequence (P17405 47-631 limits assumed): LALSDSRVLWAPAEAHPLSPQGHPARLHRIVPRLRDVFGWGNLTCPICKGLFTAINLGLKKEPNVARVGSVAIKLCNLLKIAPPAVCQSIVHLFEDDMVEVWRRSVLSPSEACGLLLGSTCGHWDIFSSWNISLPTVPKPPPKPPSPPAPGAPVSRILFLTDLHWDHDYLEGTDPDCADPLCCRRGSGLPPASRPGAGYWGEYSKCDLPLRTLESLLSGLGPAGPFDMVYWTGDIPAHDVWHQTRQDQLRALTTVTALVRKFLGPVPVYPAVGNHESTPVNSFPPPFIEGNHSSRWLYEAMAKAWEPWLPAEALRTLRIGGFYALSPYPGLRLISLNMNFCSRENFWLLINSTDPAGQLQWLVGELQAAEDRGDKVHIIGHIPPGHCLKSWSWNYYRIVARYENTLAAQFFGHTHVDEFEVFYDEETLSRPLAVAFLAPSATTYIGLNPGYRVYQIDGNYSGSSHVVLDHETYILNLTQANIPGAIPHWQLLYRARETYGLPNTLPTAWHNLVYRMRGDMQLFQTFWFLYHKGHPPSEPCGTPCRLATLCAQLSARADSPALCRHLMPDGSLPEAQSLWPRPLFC
#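 Fluorescence read-out (Ex 386 nm, Em 447 nm) after stopping the reaction at pH 10. Enzyme: ASM from human placenta; substrate HMU-PC0, 9 uM final; 60 min, 37 °C. Compound preincubation 10 min, ambient temperature.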
# DT40 TDP1 no CPT – qHTS for Inhibitors of human tyrosyl-DNA phosphodiesterase 1 (TDP1): qHTS in cells in absence of CPT; 420,000 tested, 15% active; AID 686978, 2013; Potency, µM (titrated, usually from 46.2 µM), for inactives: top-dose activity change, negative = growth inhibition, actives largely listed as inhibitors; DT40 Tdp1-/- hTDP1 cells, no CPT, ATP luminescence, 48 h; further: potency means the concentration at half of the fitted maximal effect; on the % scale 0 is the no-effect control and ±100 the full control effect; nearly all actives have a fitted effect of over 55% in size
#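 A cellular qHTS used chicken DT40 cells lacking endogenous Tdp1 but carrying stably transfected human TDP1. Compounds were applied without camptothecin, and cell growth kinetics were judged by ATP-dependent luminescence after ≥48 hr.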
# IL-1B inflam inh – blocks inflammasome-driven IL-1 beta release | 360,000 tested, 4.7% active | THP-1 LPS/ATP IL-1B secretion, AlphaLISA, 16 h; stronger effect = lower value | activity change, % at 57.5 µM; in the data active means activity change below about -50%; inconclusive means mostly about -30% to -49%; further: on the % scale 0 is the no-effect control and ±100 the full control effect
#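 Secreted IL-1B measured by AlphaLISA bead assay after 16 h compound exposure of THP-1 cells; compounds (final up to 57.5 uM) added 1 h before LPS (250 ng/mL) and ATP (1.25 mM) stimulation; lower signal means less secretion.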
# DT40 TDP1 CPT – growth inhibition of DT40 Tdp1-/-;hTDP1 cells with camptothecin (screen for TDP1 inhibitors); Potency, µM (series often up to 46.2 µM), inactives show at the top dose activity change, negative = growth inhibition, actives largely listed as inhibitors; chicken DT40 Tdp1-/-;hTDP1 cells + 20 nM CPT, ATP luminescence, 48 h; 420,000 tested, 12% active; further: potency means the concentration at half of the fitted maximal effect; on the % scale 0 is the no-effect control and ±100 the full control effect; nearly all actives have a fitted effect of over 55% in size
#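 Cell growth measured by CellTiter-Glo luminescence after a minimum 48 h, 37 C compound exposure with 20 nM CPT in Tdp1-knockout DT40 cells stably expressing hTDP1, seeded 400/well; qHTS titration format.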
# TGFb inhibitor – TGF-b pathway inhibition; Potency, µM (series often up to 46.1 µM), for the others: at the highest dose activity, negative = inhibition, actives largely listed as inhibitors; AID 588855; HepG2 CAGA-GFP TGF-b/SMAD3 reporter, GFP fluorescence, 18 h; TGF-beta stimulated, 500 pg/mL final; 410,000 tested, 1.2% active; further: potency means the concentration at half of the fitted maximal effect; on the % scale 0 is the no-effect control and ±100 the full control effect; nearly all actives have a fitted effect of over 65% in size
#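 Read-out: total well GFP (ex488/em500-530) summed from mean per-cell fluorescence. Cells: HEPG2 CAGA-GFP, 1% FBS DMEM, 18 h at 37 degrees C with 500 pg/mL final TGF-beta. Unstimulated wells served as the full-inhibition control; stimulated DMSO wells = 0%.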
# HepG2 tox – counter-screen for TGF-b inhibitors: cytotoxicity in HepG2 cells; HepG2 CAGA-GFP viability, ATP luminescence, 18 h; Potency, µM (doses to about 46.1 µM), without a hit: at the top dose activity change, negative = cytotoxicity, actives largely listed as cytotoxic; 410,000 tested, 0.76% active; further: potency means the concentration at half of the fitted maximal effect
#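 HepG2 CAGA-GFP cells (1000/well, DMEM with 1% FBS) received compound, then TGF-beta at 500 pg/mL final, and were incubated 18 hours at 37 degrees C. Viability was read by CellTiter-Glo luminescence. Media-only wells were set as complete cell-killing and DMSO as no toxicity.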
# * = called active by the depositor; i = inactive; u = inconclusive; x = no result given; [ ] = another dose, or the depositor's remark. Unless noted, the call rests on the fitted dose curve; in most records, active means well fitted curve in the direction sought with a large enough effect; inconclusive means small, poorly fitted or top-dose-only effect, or another doubt; inactive means no such curve, though single readings can be large; an effect the other way counts as inactive or inconclusive.
SMILES,S-ASM inh,DT40 TDP1 no CPT,IL-1B inflam inh,DT40 TDP1 CPT,TGFb inhibitor,HepG2 tox
COc1ccc(-c2cnnc(N/N=C/c3ccc(-c4ccc([N+](=O)[O-])cc4)o3)n2)cc1,-3.3%,1.46µM*,54.3,1.16µM*,-13.8%,1.4%
O=C(CCN1Cc2ccccc2OC(c2ccccc2F)C1)N1CCC(N2CCCC(O)C2)CC1 (centres undefined),x,-21.3%,x,2.0%[9.04 µM],x,x
Cc1ccccc1Nc1c(-c2ccc(N3CCOCC3)cc2)nc2cnccn12,39.8%,u,-26.6,-19.5%,-27.7%,0.4%
CC(C)(C)c1ccc(-n2ncc3c2CCCC3NC(=O)C2=NNC(=O)CC2)cc1 (centres undefined),-3.7%,u,107.9,u,-25.5%,-23.5%
Cc1cccc(NC(=O)NNC(=O)c2cc(-c3ccccc3Cl)nc3ccccc23)c1,-13.4%,u,-14.1,u,u,-83.2%
Cc1ccccc1NC(=O)C(NS(=O)(=O)c1ccc2c(c1)c(=O)n(C)c(=O)n2C)c1ccccc1 (centres undefined),1.1%,16.4µM*,-3.5,u,-2.9%,-2.9%
Cc1ccc(N2CCN(C(=O)C3CCN(c4ncnc5c4nc4n5CCCCC4)CC3)CC2)c(C)c1,x,u,x,20.6µM*,-15.8%,-6.8%
Cc1cnc(NC(=O)C2CC(=O)N(c3cccc(Cl)c3)C2)s1 (centres undefined),3.8%,5.8µM*,-17.1,7.31µM*,u,1.78µM*
COc1cc(OC)c(NC(=O)Nc2sc3nc4n(c(=O)c3c2C)CCC(C)CC4)cc1Cl (centres undefined),x,5.8µM*,x,5.17µM*,0.0%,3.5%
COc1ccc(-c2ccc(=O)n(Cc3c(F)cccc3Cl)n2)cc1,-3.7%,7.31µM*,4.4,14.6µM*,u,-27.2%
Cc1cc(C)cc(NS(=O)(=O)c2ccc3[nH]cc(C(=O)NCc4ccco4)c(=O)c3c2)c1,-11.0%,14.6µM*,-55.9*,11.6µM*,u,-50.8%
COc1ccc(-c2nn(-c3cccc(F)c3)c3c2cnc2cc(OC)c(OC)cc23)cc1,x,u,x,u,6.6%,-0.8%
CCN1CCN(C(=O)c2ccc3c(c2)N(Cc2cccc(F)c2)C(=O)c2ccccc2S3)CC1,x,u,x,u,u,-38.6%
O=C(NCCC1CCCCN1S(=O)(=O)c1ccccc1)C(=O)NCc1ccccn1 (centres undefined),3.6%,-12.7%,1.5,-2.0%,-18.5%,-0.9%
CC(NC(=O)CN1C(=O)NC(C)(c2cccc3ccccc23)C1=O)c1ccccc1 (centres undefined),-4.3%,-23.9%,-6.6,-3.7%,11.4%,-0.2%
CC(=O)Nc1ccc(NC(=O)C(C)Sc2nnc(C3CC3)n2-c2ccccc2)cc1 (centres undefined),4.2%,10.8%,14.6,2.8%,-0.7%,-38.7%
O=C(O)CN1C2=NCCCN2c2ccccc21,10.0%,2.1%,20.9,15.3%,5.5%,17.2%
Cc1oc2cc(O)ccc2c(=O)c1-c1cnn(-c2ccccc2)c1,28.7%,u,13.0,-25.3%,-5.0%,-10.9%
CCCOc1cccc(C2c3c(oc4ccccc4c3=O)C(=O)N2c2nncs2)c1 (centres undefined),x,u,x,14.6µM*,u,-11.4%
Cc1ccc(CNc2ncnc3c2cnn3-c2ccccc2)cc1,1.3%,-16.8%,-6.2,-53.7%,-22.5%,-16.2%
Clc1ccc(Cn2ncc3c(NCc4ccccc4)ncnc32)cc1,-0.6%,4.11µM*,-2.1,4.61µM*,1.6%,-29.9%
O=C(CN1CCN(S(=O)(=O)c2ccc(F)cc2)CC1)Nc1ccc2c(c1)OCCO2,-0.2%,-25.2%,-2.4,-1.1%,-2.3%,-0.7%
Cc1nn(-c2ccccc2)c2c1N(CC(=O)N1CCN(c3ccccc3F)CC1)C(=O)CS2,x,u,x,18.4µM*,u,-23.9%
Cc1[nH]nc2c1C(C(C)C)C(C#N)=C(N)O2 (centres undefined),6.1%,u,-87.0*,u,-6.4%,-33.0%
O=C1c2ccc3c4c(ccc(c24)C(=O)N1c1cccc(O)c1)C(=O)N(c1cccc(O)c1)C3=O,-1.8%,6.51µM*,-13.3,4.11µM*,3.98µM*,4.47µM*
SMILES,S-ASM inh,DT40 TDP1 no CPT,IL-1B inflam inh,DT40 TDP1 CPT,TGFb inhibitor,HepG2 tox
COc1ccccc1C(=O)NCC(c1ccc(N(C)C)cc1)N1CCc2ccccc21 (centres undefined),x,16.4µM*,x,20.6µM*,u,-24.1%
Nc1ncnc2c1nc(Br)n2C1OC(CO)C(O)C1O (centres undefined),x,2.31µM*,x,u,x,x
COc1ccc(CNC(=O)CCNC(=O)C2CCN(S(=O)(=O)c3ccc(OC)cc3)CC2)cc1,x,-25.3%,u,-16.8%,-1.1%,-8.3%
Cc1ccc(C(=S)N2CCCCCC2)cc1,5.1%,23.1µM*,13.4,16.4µM*,1.8%,-2.8%
CCS(=O)(=O)Nc1ccc(C2=NN(C(=O)c3ccco3)C(c3ccc(C)cc3)C2)cc1 (centres undefined),-12.4%,20µM*,-10.0,u,u,-16.1%
COc1cccc(CN(C)C(=O)/C=C/c2ccc(S(=O)(=O)N3CCCCCC3)cc2)c1,x,u,-57.5*,u,u,-6.2%
C=CCn1c(=O)/c(=C/c2cc(OC)c(OC)c(OC)c2)s/c1=C(/C#N)c1nc2ccccc2n1C,-13.3%,18.4µM*,19.1,23.1µM*,11.5%,-22.1%
C=CC[C@H](CC(=O)OC(C)(C)C)C(=O)OC[C@@H]1CCCN1C(=O)[C@H](CC=C)CC(=O)N[C@H](CO)Cc1ccccc1,5.2%,u,-28.7,25.9µM*,u,-25.3%
CC(C)(C)OC(=O)CNC(=O)c1[nH]cnc1C(=O)NCC(=O)OCc1ccccc1,-0.1%,u,14.1,u,3.4%,-2.3%
COc1ccc(-c2sc3ccc(N4CCOCC4)cc3c2C#CCCO)cc1,23.3%,4.61µM*,43.5,6.51µM*,u,-40.7%
Cc1ccc(C(=O)Nc2cccc(-c3cn4ccccc4n3)c2)cc1,-3.0%,u,-51.6*,u,-20.2%,-23.3%
O=C(c1ccc(-c2ccccc2)cc1)N1CCC2CC1c1cc(-c3ccc4c(c3)OCO4)ccc12 (centres undefined),x,u,-25.5,u,-24.1%,12.5%
COc1ccc(CCNC(=O)COC(=O)/C=C/c2ccc3c(c2)OCO3)cc1OC,2.0%,u,11.6,u,-18.3%,0.9%
O=C1NC[C@@H](CCCCN2CCN(CCc3ccccc3)C(=O)C2=O)N(CCc2ccc(O)cc2)C1=O,x,4.1%,-9.1,-5.5%,x,x
